Screening data: PubChem, National Center for Advancing Translational Sciences (NCATS)
The sample as a whole holds a higher share of hits than the screen did.
Pf Dd2 growth – blocks in vitro growth of P. falciparum Dd2; P. falciparum Dd2 growth, SYBR Green, 72 h; Potency, µM (titrated, usually from 28.9 µM), hits mostly inhibitors; actives 4.3% (n = 120,000); AID 1347417; active = well fitted inhibition curve with a large enough effect; note: nearly all actives have a fitted effect of over 65% in size
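Infected erythrocytes (Dd2, 0.3% parasitemia, 2.5% hematocrit final) are added to compound in RPMI-1640/Albumax II medium, grown 72 h at 37C in low oxygen, then lysed with saponin/Triton-X containing SYBR Green and read by fluorescence.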
Of the large screens only hits and unclear results are named; the others gave an inactive call.

Cc1ccc(C)c(Cn2ccn3nc(-c4ccccc4)c(CO)c3c2=O)c1	none
O=Cc1cccc(-c2cccc(C(F)(F)F)c2)c1	none
COc1ccc(C2Cn3nnc(-c4nc(-c5ccc(F)c(F)c5)no4)c3CO2)cc1 (stereo unspecified)	none
Cc1cnc(CCNC(=O)c2n[nH]c(=O)c3ccccc23)n1C1CCCCC1	Pf Dd2 growth 7.9µM
COc1ccc(OC)c(NCc2cccn2-c2nnc(N3CCC(C)CC3)s2)c1	none
O=C1NCCCCCCN(Cc2ccncc2)[C@@H]2CN(C(=O)c3cccnc3)CC[C@@H]12	none
Cc1ccc2onc(CC(=O)Nc3cccc(C(F)(F)F)c3)c2c1	Pf Dd2 growth 11µM
O=C1NCC2(CCN(CC3CCCCC3)CC2)Oc2ccccc21	none
COC(=O)C1=C(C)N=C2SC=C(CC(=O)NC3CC3)N2C1c1ccc(C)cc1C (stereo unspecified)	none
CCOC1CCOC2(CCN(C(=O)c3ccoc3)CC2)C1 (stereo unspecified)	none
CC(=O)Nc1ccc(C2OC(=O)N(Cc3cccc(F)c3)C2C(=O)NCC2CCCO2)cc1 (stereo unspecified)	none
N#Cc1cccc(NC(=S)N[C@H]2CO[C@H]3[C@@H]2OC[C@@H]3n2nnnc2Oc2cccc(N3CCOCC3)c2)c1	Pf Dd2 growth 8.91µM
COc1cc(CN2CCN(c3ncccc3C#N)CC2CCO)cc(OC)c1 (stereo unspecified)	none
COc1ccc(CC(=O)N2CCCC(c3ccc(C(=O)O)cc3)C2)c(OC)c1 (stereo unspecified)	none
CS(=O)(=O)N1CCCN(C(=O)C2(c3ccccc3)CC2)c2ccccc21	none
Cc1cc(-c2cccc(OCCn3ccnc3)c2)ccn1	none
O=C1CC(c2ccccc2)N(S(=O)(=O)c2ccccc2)CCCCCN1 (stereo unspecified)	none
CN(CC(=O)N1CCC(CCOc2ccccc2F)C1)S(=O)(=O)c1cccs1 (stereo unspecified)	none
Cc1ccc(-n2ncc(C(=O)NCc3cccs3)c2C2CCN(C(=O)OC(C)(C)C)CC2)cc1	none
CC(C)(C)OC(=O)N1CCC(c2c(C(=O)N3CCN(C(=O)c4ccco4)CC3)cnn2-c2ccc(Cl)cc2)CC1	none
O=C(Cc1ccccc1)Nc1sc2c(c1C(=O)Nc1cccc(Cl)c1)CCCCC2	none
Cc1nonc1CC(=O)N1CCc2onc(-c3ccc(F)c(F)c3)c2C1	none
Cc1ccc(C(=O)N2C[C@@H](F)C[C@H]2C(=O)N2CCCCC2)c(C)c1	none
COC(=O)CNC(=O)N1CCC2(CC1)CC(N(Cc1ccc(F)cc1)C1CC1)CCO2 (stereo unspecified)	none
COc1cccc(-c2cn3c(n2)sc2cc(C(=O)NCCc4ccccc4)ccc23)c1	none
O=C(C1CCC1)N1CCN(Cc2ccccc2)CC(O)C1 (stereo unspecified)	none
Cc1cc(C)cc(Nc2cc(C(=O)NCCCN(C)C3CCCCC3)c3ccccc3n2)c1	Pf Dd2 growth 6.3µM
COCc1noc(CC2CCOC3(CCN(C(=O)NCc4ccc(OC)cc4)CC3)C2)n1 (stereo unspecified)	none
Cc1cc(CN(C)C(=O)c2cc(COc3ccc4c(c3)OCO4)[nH]n2)on1	none
COc1ccc(Cl)cc1NC(=O)c1cc2nc(-c3ccc(C)cc3)cc(C(F)(F)F)n2n1	none
CCCOc1ccc(-c2nc3ccc(-c4ccc(OC)c(OC)c4OC)cc3o2)cc1	Pf Dd2 growth 10µM
CCc1ccccc1N(CC)C(=O)C1CCN(c2ncnc3c2nc2n3CCCCC2)CC1	Pf Dd2 growth 11.2µM
Cc1nc2c(c(-c3ccc(Cl)cc3)n1)CN(C(=O)c1ccccc1)CC2	none
Cc1ccc(NC(=O)c2ncoc2-c2ccco2)cc1Cl	none
O=C(c1cc(F)ccc1F)N1CCN(C(=O)c2nnn3c2COC(c2ccccc2)C3)CC1 (stereo unspecified)	none
O=C(C1CCc2nnc(-c3ccc(Cl)cc3Cl)n21)N1CCN(c2ncccn2)CC1 (stereo unspecified)	none
COc1ccc(C)cc1NC(=O)c1ccc2c(SCC(=O)O)c3c(nc2c1)CCCC3	none
CCc1nc(-c2c3n(c(=O)n(Cc4ccccc4Cl)c2=O)CCCC3)no1	none
FC(F)(F)c1ccc2nc([C@H]3CCN(Cc4ncc[nH]4)C3)[nH]c2c1	none
CC(=O)N1Cc2ccccc2CC2(CCCN(CC3CCOCC3)C2)C1 (stereo unspecified)	none
Cc1ccc(Cn2c(C3CCN(C(=O)c4ccc(C(C)(C)C)cc4)CC3)n[nH]c2=O)cc1	Pf Dd2 growth 2.5µM
Cc1cc(Cl)ccc1S(=O)(=O)N1C[C@@H](C(N)=O)[C@H](C2CCN(C)CC2)C1	none
Cc1ccc(CCNC(=O)C2CCN(C(=O)c3nnn4c3COC(c3ccc(C)cc3)C4)CC2)cc1 (stereo unspecified)	none
COC(=O)N1CCCC2(C1)C(=NC1CCCC1)NC(=O)N2c1cc(F)cc(F)c1 (stereo unspecified)	none
CC(=O)NCCC(=O)N1CCOc2c(O)cc(-c3cccc(Cl)c3)cc2C1	none
Cc1ccc(CSC2=Nc3ccccc3C3=NC(CC(=O)NCc4cccs4)C(=O)N23)c(C)c1 (stereo unspecified)	none
CC(C)(C)OC(=O)N1CCC(c2c(C(=O)NCCCN3CCc4ccccc4C3)cnn2-c2ccccc2)CC1	Pf Dd2 growth 8.9µM
Cc1cccc(C)c1NC(=O)c1nc(S(C)(=O)=O)ncc1N(Cc1ccc(F)cc1)Cc1ccco1	none
CN(Cc1cc(C2CC2)on1)Cc1nnc(C2CC(N)C2)n1C1CC1 (stereo unspecified)	none
O=C(CCCc1nc2ccccc2[nH]1)N1CCc2c(nc3cc(-c4ccccc4)[nH]n3c2=O)C1	none
